Measured values taken from the supplement of paper PMC10849652.
Targets with a hit are over-represented here; the source holds about 8,800 in all. About 0.5% of all pairs of compound and target were hits.

Assays:
Test in all cases: log2 fold change, soluble protein after heating vs DMSO (PISA); higher = thermal stabilisation; K562 lysate, 10 uM; active = over 0.2 and 3.5 SD of the protein, either way, in both replicates (recomputed)
[1] = compound: C1=CC=C(C=C1)[C@H](COC2=CC3=C(C=C2)NC(=O)N3)NC(=O)C4=CC=CN(C4=O)CC5=CC(=C(C=C5)F)F
Method in brief: (§1)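 Pellets of K562 cells were dounce-homogenised in PBS pH 7.4 with 1 mM MgCl2, and the crude extract was held at 1 mg/mL protein for a 30 min treatment with 10 μM compound. Aliquots were heated for 3 min over 48°C-58°C and pooled before NP-40 was added to 0.5% at 4°C. The supernatant from 21,000xg for 90 min was quantified by TMTpro 16plex LC-MS/MS with channel sums equalised. Values are reported from duplicates as log-two fold change in thermal stability relative to solvent controls.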

[2] = compound: CC1=C(SC2=C1C(=N[C@H](C3=NN=C(N32)C)CC(=O)N)C4=CC=C(C=C4)Cl)C
Method in brief: as §1

[3] = compound: CC1=C2C(=CC=C1)N=C(N(C2=O)C3=CC=CC=C3C)CN4C=NC5=C(N=CN=C54)N
Method in brief: as §1

[4] = compound: Cc1sc2c(c1C)C(c1ccc(Cl)cc1)=N[C@@H](CC(=O)OC(C)(C)C)c1nnc(C)n1-2
Method in brief: as §1

[5] = compound: c1ccc([C@@H]2C[C@H]2NC2CCNCC2)cc1
Method in brief: as §1

Measured: log2 fold change

AKAP11 (UniProt Q9UKA4)
inactive: [1] 0.025 | [2] -0.008 | [3] 0.059 | [4] -0.041 | [5] -0.012

AARS2 (UniProt Q5JTZ9)
inactive: [1] 0.014 | [2] -0.076 | [3] 0.026 | [4] 0.041 | [5] 0.045

AKAP8 (UniProt O43823)
inactive: [1] -0.02 | [2] 0.073 | [3] -0.016 | [4] -0.009 | [5] -0.014

AKT2 (UniProt P31751)
Chain of UniProt P31751 (P31751 whole entry, looked up): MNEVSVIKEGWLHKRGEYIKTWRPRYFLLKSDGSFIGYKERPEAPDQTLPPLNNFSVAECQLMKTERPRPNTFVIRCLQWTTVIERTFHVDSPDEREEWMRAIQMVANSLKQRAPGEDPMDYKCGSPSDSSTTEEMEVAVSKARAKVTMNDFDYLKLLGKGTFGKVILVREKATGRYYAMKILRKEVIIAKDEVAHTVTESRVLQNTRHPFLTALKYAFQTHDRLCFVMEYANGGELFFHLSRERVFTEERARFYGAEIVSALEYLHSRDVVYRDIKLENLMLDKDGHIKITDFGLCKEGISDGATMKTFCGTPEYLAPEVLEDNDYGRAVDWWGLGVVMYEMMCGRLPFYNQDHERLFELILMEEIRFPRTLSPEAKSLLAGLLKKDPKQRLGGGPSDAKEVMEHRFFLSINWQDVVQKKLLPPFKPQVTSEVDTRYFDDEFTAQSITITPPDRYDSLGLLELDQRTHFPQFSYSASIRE
inactive: [1] 0.011 | [2] 0.003 | [3] 0.031 | [4] 0.02 | [5] 0.028

AMD1 (UniProt P17707)
inactive: [1] -0.027 | [2] 0.01 | [3] -0.017 | [4] 0.005 | [5] -0.019

ABHD11 (UniProt Q8NFV4)
Chain of UniProt Q8NFV4 (Q8NFV4 whole entry, looked up): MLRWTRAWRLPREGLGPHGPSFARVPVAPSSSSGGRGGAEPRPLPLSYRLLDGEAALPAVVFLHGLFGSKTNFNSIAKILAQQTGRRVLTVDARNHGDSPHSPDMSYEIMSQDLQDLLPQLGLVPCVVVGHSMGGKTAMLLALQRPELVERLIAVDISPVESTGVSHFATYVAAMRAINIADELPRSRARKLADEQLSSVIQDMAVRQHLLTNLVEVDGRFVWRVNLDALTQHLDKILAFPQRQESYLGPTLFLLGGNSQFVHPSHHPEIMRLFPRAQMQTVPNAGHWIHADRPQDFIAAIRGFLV
inactive: [1] 0.072 | [2] -0.031 | [3] 0.028 | [4] -0.021 | [5] -0.098

ACTG1 (UniProt I3L4N8)
inactive: [1] -0.042 | [2] -0.082 | [3] -0.098 | [4] -0.245 | [5] 0.218

AK1 (UniProt P00568)
inactive: [1] -0.032 | [2] 0.024 | [3] -0.009 | [4] 0.012 | [5] 0.2

ABI1 isoform 9 (UniProt Q8IZP0)
inactive: [1] -0.013 | [2] -0.008 | [3] -0.006 | [4] -0.004 | [5] -0.117

ABCC5 (UniProt O15440)
Chain of UniProt O15440 (O15440 whole entry, looked up): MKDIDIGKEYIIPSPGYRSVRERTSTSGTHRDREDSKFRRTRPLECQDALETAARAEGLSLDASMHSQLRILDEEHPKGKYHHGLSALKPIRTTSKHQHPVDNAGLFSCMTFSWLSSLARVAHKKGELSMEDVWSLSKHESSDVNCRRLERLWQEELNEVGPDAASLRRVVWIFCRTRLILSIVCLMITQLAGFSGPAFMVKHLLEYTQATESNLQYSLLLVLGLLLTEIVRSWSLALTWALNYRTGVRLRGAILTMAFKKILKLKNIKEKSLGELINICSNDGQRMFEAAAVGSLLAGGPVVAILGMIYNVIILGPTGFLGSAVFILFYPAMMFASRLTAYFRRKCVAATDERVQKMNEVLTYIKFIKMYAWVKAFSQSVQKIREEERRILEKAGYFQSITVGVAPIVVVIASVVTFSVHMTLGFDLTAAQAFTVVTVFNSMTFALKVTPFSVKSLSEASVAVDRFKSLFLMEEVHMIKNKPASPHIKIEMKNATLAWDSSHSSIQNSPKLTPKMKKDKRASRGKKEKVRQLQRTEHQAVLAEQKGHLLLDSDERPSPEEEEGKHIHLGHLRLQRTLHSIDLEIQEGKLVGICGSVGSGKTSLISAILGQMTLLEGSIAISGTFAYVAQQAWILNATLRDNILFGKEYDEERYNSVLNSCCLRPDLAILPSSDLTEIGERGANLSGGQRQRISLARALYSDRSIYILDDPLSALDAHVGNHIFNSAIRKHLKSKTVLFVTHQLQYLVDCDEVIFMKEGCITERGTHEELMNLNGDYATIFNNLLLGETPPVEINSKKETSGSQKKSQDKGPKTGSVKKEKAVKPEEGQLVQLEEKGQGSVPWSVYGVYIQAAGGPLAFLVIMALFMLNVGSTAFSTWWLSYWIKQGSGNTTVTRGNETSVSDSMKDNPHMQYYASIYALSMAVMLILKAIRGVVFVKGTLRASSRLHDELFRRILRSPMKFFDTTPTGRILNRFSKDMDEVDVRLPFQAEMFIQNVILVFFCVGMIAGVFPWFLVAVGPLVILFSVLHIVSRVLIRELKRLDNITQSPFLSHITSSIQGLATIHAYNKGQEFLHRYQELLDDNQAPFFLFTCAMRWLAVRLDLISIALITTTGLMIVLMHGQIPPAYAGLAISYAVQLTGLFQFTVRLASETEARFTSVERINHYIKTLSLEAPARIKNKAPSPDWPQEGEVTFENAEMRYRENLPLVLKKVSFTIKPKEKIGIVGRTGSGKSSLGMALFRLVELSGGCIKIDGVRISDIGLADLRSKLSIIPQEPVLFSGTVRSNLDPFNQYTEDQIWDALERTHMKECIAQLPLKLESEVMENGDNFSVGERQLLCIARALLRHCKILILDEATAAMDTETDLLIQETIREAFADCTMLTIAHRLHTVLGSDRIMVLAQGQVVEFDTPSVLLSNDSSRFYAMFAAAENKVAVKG
inactive: [1] 0.087 | [2] -0.052 | [3] -0.108 | [4] -0.099 | [5] 0.115

ACLY (UniProt P53396)
inactive: [1] 0.011 | [2] 0.03 | [3] 0.004 | [4] 0.03 | [5] 0.023

AKT1 (UniProt P31749)
inactive: [1] 0.011 | [2] -0.028 | [3] -0.028 | [4] -0.009 | [5] 0.013

ACACB (UniProt O00763)
inactive: [1] -0.018 | [2] 0.002 | [3] 0.01 | [4] 0.074 | [5] 0.014

ACSL4 (UniProt O60488)
inactive: [1] -0.058 | [2] 0.046 | [3] 0.032 | [4] -0.106 | [5] 0.038

ABCF3 (UniProt Q9NUQ8)
inactive: [1] 0.002 | [2] -0.016 | [3] 0.031 | [4] 0.013 | [5] 0.06

AGPS (UniProt O00116)
inactive: [1] -0.103 | [2] 0.016 | [3] 0.035 | [4] 0.019 | [5] -0.006

AIMP2 isoform 2 (UniProt Q13155)
inactive: [1] 0.182 | [2] 0.029

ALKBH4 (UniProt Q9NXW9)
Chain of UniProt Q9NXW9 (Q9NXW9 whole entry, looked up): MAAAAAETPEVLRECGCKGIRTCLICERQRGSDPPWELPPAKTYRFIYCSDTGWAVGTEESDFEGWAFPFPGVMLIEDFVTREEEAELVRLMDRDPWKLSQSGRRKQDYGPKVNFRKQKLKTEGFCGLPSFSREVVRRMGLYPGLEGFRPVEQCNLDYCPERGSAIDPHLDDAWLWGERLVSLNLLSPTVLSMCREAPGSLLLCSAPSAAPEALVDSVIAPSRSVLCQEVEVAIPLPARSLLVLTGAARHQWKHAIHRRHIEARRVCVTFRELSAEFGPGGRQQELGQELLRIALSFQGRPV
inactive: [1] 0.011 | [2] 0.025 | [3] 0.032 | [4] 0.01 | [5] -0.017

AIP (UniProt O00170)
inactive: [1] 0.012 | [2] -0.023 | [3] -0.006 | [4] 0.025 | [5] 0.125

ARAP1 (UniProt Q96P48)
inactive: [1] 0.022 | [2] -0.008 | [3] 0.048 | [4] 0.013 | [5] -0.015

ARHGEF2 (UniProt Q92974)
Chain of UniProt Q92974 (Q92974 whole entry, looked up): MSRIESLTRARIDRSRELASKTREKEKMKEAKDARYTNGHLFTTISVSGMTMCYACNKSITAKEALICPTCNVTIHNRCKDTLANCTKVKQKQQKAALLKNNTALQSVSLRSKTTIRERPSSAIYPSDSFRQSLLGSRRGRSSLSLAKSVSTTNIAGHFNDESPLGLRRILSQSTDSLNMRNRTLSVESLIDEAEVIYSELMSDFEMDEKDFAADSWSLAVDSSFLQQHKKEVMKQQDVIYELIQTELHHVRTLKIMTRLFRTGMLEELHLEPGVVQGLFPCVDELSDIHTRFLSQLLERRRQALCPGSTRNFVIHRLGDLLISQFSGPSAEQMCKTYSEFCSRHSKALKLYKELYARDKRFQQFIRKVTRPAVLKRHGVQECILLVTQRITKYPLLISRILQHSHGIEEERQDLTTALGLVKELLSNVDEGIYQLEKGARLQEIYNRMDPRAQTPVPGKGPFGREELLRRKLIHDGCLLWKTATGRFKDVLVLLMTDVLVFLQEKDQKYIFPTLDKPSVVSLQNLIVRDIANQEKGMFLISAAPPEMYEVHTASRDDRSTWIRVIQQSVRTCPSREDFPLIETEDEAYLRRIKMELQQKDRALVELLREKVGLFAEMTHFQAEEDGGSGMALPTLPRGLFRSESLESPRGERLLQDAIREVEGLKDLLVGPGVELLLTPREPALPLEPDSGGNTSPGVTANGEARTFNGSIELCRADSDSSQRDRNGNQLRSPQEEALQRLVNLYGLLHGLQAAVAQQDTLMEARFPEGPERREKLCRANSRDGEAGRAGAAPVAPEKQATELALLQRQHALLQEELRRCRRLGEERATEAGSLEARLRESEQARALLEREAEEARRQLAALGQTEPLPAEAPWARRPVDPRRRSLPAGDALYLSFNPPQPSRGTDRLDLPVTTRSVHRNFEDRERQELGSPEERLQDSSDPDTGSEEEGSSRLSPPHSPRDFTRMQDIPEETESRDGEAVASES
inactive: [1] 0.023 | [2] -0.007 | [3] 0.034 | [4] 0.008 | [5] 0.05

ANXA2 isoform 2 (UniProt P07355)
Chain of UniProt P07355 (P07355 whole entry, looked up): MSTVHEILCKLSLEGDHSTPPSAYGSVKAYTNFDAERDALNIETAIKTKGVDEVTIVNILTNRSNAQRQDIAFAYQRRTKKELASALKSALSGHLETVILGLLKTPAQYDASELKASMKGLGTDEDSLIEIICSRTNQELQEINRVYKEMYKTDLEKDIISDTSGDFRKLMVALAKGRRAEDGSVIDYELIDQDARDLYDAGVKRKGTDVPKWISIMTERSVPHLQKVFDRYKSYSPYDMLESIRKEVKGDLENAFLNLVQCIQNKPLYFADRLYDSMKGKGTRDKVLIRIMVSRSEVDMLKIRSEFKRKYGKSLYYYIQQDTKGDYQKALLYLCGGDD
inactive: [1] 0 | [2] -0.005 | [3] -0.019 | [4] 0.024 | [5] 0.02

AGTPBP1 (UniProt Q9UPW5)
Chain of UniProt Q9UPW5 (Q9UPW5 whole entry, looked up): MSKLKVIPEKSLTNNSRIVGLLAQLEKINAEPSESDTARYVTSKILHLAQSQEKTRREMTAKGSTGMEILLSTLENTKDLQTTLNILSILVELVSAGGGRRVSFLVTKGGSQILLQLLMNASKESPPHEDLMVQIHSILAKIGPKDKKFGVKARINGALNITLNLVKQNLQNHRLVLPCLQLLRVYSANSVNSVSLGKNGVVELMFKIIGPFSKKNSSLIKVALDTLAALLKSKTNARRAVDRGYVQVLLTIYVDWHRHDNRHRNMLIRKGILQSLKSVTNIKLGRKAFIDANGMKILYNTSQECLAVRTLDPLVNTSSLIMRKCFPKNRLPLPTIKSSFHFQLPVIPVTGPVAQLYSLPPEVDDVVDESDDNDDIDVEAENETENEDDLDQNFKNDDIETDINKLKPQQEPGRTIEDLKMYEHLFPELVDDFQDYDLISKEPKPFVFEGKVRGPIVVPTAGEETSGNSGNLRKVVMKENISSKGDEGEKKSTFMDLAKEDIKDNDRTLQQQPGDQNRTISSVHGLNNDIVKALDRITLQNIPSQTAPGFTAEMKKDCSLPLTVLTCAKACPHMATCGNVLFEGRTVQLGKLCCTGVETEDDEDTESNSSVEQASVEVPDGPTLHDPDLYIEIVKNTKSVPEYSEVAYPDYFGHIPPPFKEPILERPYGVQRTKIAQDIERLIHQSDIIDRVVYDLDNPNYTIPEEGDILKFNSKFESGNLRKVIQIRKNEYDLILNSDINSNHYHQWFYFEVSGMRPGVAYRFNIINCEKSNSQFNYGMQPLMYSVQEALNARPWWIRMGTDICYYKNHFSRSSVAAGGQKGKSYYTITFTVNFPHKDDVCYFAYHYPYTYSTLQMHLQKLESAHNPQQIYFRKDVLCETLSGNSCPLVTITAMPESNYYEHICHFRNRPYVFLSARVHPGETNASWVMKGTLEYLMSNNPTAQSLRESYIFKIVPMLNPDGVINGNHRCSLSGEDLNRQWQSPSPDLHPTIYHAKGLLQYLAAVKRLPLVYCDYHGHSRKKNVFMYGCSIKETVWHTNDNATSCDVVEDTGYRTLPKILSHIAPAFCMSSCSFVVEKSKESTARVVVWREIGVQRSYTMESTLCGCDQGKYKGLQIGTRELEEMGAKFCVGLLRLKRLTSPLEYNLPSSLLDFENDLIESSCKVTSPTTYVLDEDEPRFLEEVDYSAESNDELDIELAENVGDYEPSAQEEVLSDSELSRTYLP
inactive: [1] 0.131 | [2] -0.13 | [3] 0.051 | [4] -0.042 | [5] 0.03

ANKRD10 (UniProt Q9NXR5)
inactive: [1] -0.131 | [2] -0.027 | [3] 0.025 | [4] 0.06 | [5] -0.019

ASNS (UniProt P08243)
inactive: [1] 0.006 | [2] 0.021 | [3] 0.027 | [4] 0.057 | [5] 0.033
